Experimental data reported in the supplement of paper PMC10849652.
About 7,900 targets were measured; listed, in parts, are those with a hit and a random draw of the rest. About 0.6% of all pairs of compound and target were hits.

Experiments:
Assay in all cases: log2 fold change, soluble protein after heating vs DMSO (PISA); higher = thermal stabilisation; K562 cells, 10 uM, 30 min; active = over 0.2 and 3.5 SD of the protein, either way, in both replicates (recomputed)
[1] = compound: NC(=O)Nc1cc(-c2cccc(F)c2)sc1C(=O)N[C@H]1CCCNC1
In short: (§1)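 K562 cells at 2×10^6 cells/mL were treated with 10 μM compound for 30 min. Aliquots were heated for 3 min across 48°C-58°C, pooled, and extracted in PBS with 0.5% NP-40 at 4°C; soluble protein was the supernatant after 21,000xg for 90 min. Soluble protein was quantified by TMTpro 16plex LC-MS/MS with channel sums equalised, and reported as log2 fold change in thermal stability against DMSO controls, with values from duplicates.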

[2] = compound: NC(=O)c1cnc(N[C@@H]2CCCC[C@@H]2N)nc1Nc1cccc(-n2nccn2)c1
In short: as §1

[3] = compound: NC1(c2ccc(-c3nc4ccn5c(=O)[nH]nc5c4cc3-c3ccccc3)cc2)CCC1
In short: as §1

[4] = compound: NCC(=O)Nc1ccc(-n2nc(C(F)(F)F)cc2-c2ccc3c(ccc4ccccc43)c2)cc1
In short: as §1

entinostat = compound: Nc1ccccc1NC(=O)c1ccc(CNC(=O)OCc2cccnc2)cc1 [entinostat]
In short: as §1

vorinostat = compound: O=C(CCCCCCC(=O)Nc1ccccc1)NO [vorinostat]
In short: as §1

citarinostat = compound: O=C(CCCCCCNC(=O)c1cnc(N(c2ccccc2)c2ccccc2Cl)nc1)NO [citarinostat]
In short: as §1

silmitasertib = compound: O=C(O)c1ccc2c(c1)nc(Nc1cccc(Cl)c1)c1ccncc12 [silmitasertib]
In short: as §1

[5] = compound: O=C1NC(=O)C(c2cnc3ccccn23)=C1c1cn2c3c(cc(F)cc13)CN(C(=O)N1CCCCC1)CC2
In short: as §1

[6] = compound: c1cc(OCCN2CCCCC2)cc(-c2n[nH]c3ccc(-c4nnc[nH]4)cc23)c1
In short: as §1

Measured: log2 fold change

HIST2H3A (UniProt Q71DI3)
inactive: [1] 0.032 | [2] 0.286 | [3] 0.46 | [4] -0.077 | entinostat 0.196 | vorinostat 0.442 | citarinostat 0.006 | silmitasertib -0.084 | [5] 0.07 | [6] -0.02

GAB2 (UniProt Q9UQC2)
inactive: [1] -0.087 | [2] -0.268 | [3] -0.081 | [4] 0.018 | entinostat 0.127 | vorinostat 0.151 | citarinostat 0.182 | silmitasertib -0.175 | [5] -0.095 | [6] -0.21

HRAS (UniProt P01112)
active: [4] 0.366
inactive: [1] 0.103 | [2] 0.233 | [3] 0.071 | entinostat -0.012 | vorinostat -0.009 | citarinostat -0.067 | silmitasertib 0.003 | [5] 0 | [6] 0.007

HNRNPK isoform 2 (UniProt P61978)
inactive: [1] -0.045 | [2] -0.086 | [3] -0.073 | [4] -0.093 | entinostat 0.056 | vorinostat 0.065 | citarinostat 0.05 | silmitasertib -0.017 | [5] -0.137 | [6] -0.038

HADHB (UniProt P55084)
Chain of UniProt P55084 (P55084 whole entry, looked up): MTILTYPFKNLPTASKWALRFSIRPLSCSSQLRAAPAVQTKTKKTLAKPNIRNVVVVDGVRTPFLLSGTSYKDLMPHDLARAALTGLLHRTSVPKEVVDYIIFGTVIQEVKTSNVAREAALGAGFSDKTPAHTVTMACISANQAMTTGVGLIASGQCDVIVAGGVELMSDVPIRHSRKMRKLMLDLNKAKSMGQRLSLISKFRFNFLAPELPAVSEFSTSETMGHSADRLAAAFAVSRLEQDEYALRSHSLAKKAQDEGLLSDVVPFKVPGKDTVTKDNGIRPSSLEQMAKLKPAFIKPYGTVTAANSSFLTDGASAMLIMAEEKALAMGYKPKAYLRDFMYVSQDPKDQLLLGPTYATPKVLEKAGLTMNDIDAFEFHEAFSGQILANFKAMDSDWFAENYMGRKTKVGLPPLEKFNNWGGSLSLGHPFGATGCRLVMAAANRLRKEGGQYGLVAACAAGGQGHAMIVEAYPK
inactive: [1] -0.079 | [2] 0.021 | [3] 0.104 | [4] 0.078 | entinostat 0.014 | vorinostat 0 | citarinostat 0.037 | silmitasertib -0.115 | [6] -0.056
active: [5] 0.716

GEMIN5 (UniProt Q8TEQ6)
Chain of UniProt Q8TEQ6 (Q8TEQ6 whole entry, looked up): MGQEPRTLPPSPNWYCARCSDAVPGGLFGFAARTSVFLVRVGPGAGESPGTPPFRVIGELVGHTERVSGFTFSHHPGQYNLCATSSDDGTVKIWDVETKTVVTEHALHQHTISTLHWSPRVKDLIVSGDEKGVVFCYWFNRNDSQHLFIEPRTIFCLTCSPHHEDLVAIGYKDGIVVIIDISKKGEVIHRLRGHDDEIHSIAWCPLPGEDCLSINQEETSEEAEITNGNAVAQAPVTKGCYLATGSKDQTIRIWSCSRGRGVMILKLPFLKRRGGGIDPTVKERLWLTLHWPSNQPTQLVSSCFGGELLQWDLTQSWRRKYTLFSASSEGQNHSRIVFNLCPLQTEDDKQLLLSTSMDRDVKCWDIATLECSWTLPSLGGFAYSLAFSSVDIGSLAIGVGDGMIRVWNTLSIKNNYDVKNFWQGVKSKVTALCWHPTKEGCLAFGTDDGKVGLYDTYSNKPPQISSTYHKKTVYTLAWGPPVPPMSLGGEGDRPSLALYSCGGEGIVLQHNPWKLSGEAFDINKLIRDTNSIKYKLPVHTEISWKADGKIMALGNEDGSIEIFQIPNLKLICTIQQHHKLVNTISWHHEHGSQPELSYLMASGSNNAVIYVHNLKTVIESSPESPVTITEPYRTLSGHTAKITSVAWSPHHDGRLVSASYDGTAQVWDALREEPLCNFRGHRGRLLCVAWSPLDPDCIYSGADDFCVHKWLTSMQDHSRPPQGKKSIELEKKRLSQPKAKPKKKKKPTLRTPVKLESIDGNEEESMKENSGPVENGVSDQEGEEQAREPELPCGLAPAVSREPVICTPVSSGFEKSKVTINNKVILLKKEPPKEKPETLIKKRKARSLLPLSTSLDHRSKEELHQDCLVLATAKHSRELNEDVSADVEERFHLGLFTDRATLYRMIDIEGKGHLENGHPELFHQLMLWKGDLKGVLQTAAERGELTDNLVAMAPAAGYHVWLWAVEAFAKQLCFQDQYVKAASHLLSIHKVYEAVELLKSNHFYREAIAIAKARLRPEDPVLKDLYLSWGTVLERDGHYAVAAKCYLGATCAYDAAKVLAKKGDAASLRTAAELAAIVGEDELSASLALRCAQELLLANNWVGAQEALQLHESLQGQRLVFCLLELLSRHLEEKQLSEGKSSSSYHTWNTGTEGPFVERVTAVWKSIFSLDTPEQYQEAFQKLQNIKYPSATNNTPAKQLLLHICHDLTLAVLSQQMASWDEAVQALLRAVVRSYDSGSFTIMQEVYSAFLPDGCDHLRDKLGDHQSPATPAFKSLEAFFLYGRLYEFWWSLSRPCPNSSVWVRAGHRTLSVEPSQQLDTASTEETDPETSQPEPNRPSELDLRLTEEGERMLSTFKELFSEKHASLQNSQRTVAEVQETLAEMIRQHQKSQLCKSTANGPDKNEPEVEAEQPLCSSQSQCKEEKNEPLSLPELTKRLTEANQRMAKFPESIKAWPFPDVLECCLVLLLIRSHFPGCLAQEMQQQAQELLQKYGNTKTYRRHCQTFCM
inactive: [1] -0.011 | [2] -0.018 | [3] -0.133 | [4] -0.015 | entinostat 0.029 | vorinostat -0.046 | citarinostat -0.065 | silmitasertib 0.009 | [5] -0.057 | [6] -0.034

GSTM4 (UniProt Q03013)
inactive: [1] -0.071 | [2] -0.046 | [3] -0.121 | [4] 0.023 | entinostat -0.068 | vorinostat -0.013 | citarinostat -0.079 | silmitasertib 0.137 | [5] 0.151 | [6] 0.199

HSPA8 (UniProt E9PK54)
inactive: [1] 0.015 | [2] 0.023 | [3] -0.071 | [4] -0.136 | entinostat 0.061 | vorinostat -0.064 | citarinostat 0.068 | silmitasertib 0.028 | [5] 0.093 | [6] -0.027

IDI1 isoform 2 (UniProt Q13907)
inactive: [1] -0.062 | [2] 0.01 | [3] -0.038 | [4] 0.024 | entinostat -0.03 | vorinostat 0.008 | citarinostat -0.017 | silmitasertib 0.078 | [5] -0.066 | [6] 0.035

FAM91A1 (UniProt Q658Y4)
inactive: [1] -0.009 | [2] -0.061 | [3] -0.08 | [4] -0.042 | entinostat -0.003 | vorinostat 0.004 | citarinostat -0.003 | silmitasertib 0.073 | [5] -0.346 | [6] -0.084

HSPA8 (UniProt E9PN89)
inactive: [1] -0.317 | [2] -0.283 | [3] -0.172 | [4] -0.372 | entinostat -0.135 | vorinostat -0.057 | citarinostat -0.304 | silmitasertib 0.365 | [5] -0.102 | [6] -0.394

HOOK3 (UniProt Q86VS8)
inactive: [1] 0.05 | [2] -0.077 | [3] -0.079 | [4] -0.081 | entinostat 0.063 | vorinostat 0.056 | citarinostat -0.022 | silmitasertib 0.101 | [5] -0.049 | [6] -0.05

GDPD1 (UniProt Q8N9F7)
inactive: [1] -0.024 | [2] 0.144 | [3] 0.067 | [4] 0.003 | entinostat -0.011 | vorinostat -0.141 | citarinostat 0.051 | silmitasertib -0.039 | [5] 0.096 | [6] -0.038

IDH3A (UniProt P50213)
Chain of UniProt P50213 (P50213 whole entry, looked up): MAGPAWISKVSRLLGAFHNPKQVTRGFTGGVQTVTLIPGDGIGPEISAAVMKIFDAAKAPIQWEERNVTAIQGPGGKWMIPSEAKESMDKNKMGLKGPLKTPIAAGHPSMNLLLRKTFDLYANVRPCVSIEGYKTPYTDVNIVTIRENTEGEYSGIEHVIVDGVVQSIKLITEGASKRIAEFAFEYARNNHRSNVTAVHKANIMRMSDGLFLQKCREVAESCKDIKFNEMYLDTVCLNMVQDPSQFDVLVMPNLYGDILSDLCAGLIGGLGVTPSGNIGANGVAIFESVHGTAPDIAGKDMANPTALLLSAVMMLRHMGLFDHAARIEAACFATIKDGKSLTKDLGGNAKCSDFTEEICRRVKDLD
inactive: [1] 0 | [2] -0.033 | [3] -0.062 | [4] -0.005 | entinostat -0.025 | vorinostat -0.029 | citarinostat 0.023 | silmitasertib -0.034 | [5] -0.021 | [6] 0.011

FBXO3 (UniProt Q9UK99)
Chain of UniProt Q9UK99 (Q9UK99 whole entry, looked up): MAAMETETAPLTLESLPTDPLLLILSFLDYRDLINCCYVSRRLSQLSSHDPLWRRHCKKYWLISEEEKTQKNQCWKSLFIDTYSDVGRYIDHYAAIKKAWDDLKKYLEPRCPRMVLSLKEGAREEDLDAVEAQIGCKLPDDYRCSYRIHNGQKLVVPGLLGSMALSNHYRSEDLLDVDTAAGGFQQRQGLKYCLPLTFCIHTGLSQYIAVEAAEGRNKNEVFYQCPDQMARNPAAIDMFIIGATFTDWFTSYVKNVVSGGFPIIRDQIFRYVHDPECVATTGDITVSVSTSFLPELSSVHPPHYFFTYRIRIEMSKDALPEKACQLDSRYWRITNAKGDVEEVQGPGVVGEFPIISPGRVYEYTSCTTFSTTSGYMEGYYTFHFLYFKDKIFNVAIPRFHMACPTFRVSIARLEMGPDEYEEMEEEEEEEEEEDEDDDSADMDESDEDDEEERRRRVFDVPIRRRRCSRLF
inactive: [1] -0.034 | [2] -0.013 | [3] -0.202 | [4] -0.013 | entinostat -0.039 | vorinostat 0.011 | citarinostat 0.016 | silmitasertib -0.003 | [5] 0.001 | [6] -0.12

HBQ1 (UniProt P09105)
Chain of UniProt P09105 (P09105 whole entry, looked up): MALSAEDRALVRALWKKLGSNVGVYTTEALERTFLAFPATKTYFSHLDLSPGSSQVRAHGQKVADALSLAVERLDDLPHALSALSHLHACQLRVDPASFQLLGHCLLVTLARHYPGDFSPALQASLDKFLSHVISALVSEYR
inactive: [1] 0.058 | [2] -0.048 | [3] -0.043 | [4] 0.006 | entinostat 0.014 | vorinostat -0.05 | citarinostat 0.032 | silmitasertib -0.047 | [5] -0.119 | [6] 0.021

HDAC6 (UniProt Q9UBN7)
Chain of UniProt Q9UBN7 (Q9UBN7 whole entry, looked up): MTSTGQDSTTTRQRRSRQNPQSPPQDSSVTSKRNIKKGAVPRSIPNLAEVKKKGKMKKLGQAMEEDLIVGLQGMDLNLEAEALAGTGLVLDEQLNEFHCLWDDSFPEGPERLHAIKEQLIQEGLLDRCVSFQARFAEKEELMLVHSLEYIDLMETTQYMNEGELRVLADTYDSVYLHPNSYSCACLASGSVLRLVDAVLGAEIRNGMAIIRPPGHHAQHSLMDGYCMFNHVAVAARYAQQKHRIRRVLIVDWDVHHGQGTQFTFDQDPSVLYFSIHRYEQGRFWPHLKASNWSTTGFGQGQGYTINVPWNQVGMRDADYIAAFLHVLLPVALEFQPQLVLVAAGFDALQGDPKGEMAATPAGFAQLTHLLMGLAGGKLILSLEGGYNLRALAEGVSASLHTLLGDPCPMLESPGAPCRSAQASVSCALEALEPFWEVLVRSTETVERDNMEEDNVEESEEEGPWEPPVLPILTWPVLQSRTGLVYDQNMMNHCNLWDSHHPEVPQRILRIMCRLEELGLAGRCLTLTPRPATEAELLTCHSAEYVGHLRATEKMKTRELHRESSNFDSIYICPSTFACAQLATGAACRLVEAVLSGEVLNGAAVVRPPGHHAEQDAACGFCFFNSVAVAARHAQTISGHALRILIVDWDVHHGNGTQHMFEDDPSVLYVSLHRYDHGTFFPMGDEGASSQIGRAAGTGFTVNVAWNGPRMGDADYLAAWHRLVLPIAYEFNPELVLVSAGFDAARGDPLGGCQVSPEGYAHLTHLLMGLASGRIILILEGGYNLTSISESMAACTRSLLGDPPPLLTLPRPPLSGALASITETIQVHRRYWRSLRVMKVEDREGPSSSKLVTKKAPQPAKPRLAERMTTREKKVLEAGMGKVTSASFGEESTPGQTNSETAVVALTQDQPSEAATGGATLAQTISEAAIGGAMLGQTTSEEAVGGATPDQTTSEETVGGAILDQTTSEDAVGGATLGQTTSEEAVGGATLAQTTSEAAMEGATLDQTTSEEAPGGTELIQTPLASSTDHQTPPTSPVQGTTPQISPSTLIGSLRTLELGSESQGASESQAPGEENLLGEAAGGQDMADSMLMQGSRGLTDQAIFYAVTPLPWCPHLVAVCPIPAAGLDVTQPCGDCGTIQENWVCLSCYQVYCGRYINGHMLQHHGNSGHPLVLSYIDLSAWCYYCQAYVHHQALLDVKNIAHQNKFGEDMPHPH
inactive: [1] 0.002 | [2] -0.04 | [3] 0.054 | [4] 0.001 | entinostat -0.053 | silmitasertib 0.009 | [5] 0.004 | [6] 0.064
active: vorinostat 0.86 | citarinostat 0.747

HHEX (UniProt Q03014)
active: [4] 0.568
inactive: [1] 0.04 | [2] 0.084 | [3] -0.054 | entinostat 0.045 | vorinostat 0.012 | citarinostat 0.029 | silmitasertib -0.018 | [5] 0.006 | [6] -0.016

GCC2 (UniProt Q8IWJ2)
inactive: [1] -0.009 | [2] -0.005 | [3] 0.081 | [4] 0.009 | entinostat 0.03 | vorinostat -0.002 | citarinostat -0.066 | silmitasertib 0.212 | [5] 0.225 | [6] 0.009

H2AFX (UniProt P16104)
inactive: [1] 0.054 | [2] 0.245 | [3] 0.441 | [4] 0.041 | entinostat 0.132 | vorinostat 0.216 | citarinostat -0.035 | silmitasertib 0.08 | [5] 0.077 | [6] -0.083

GSK3A (UniProt P49840)
Chain of UniProt P49840 (P49840 whole entry, looked up): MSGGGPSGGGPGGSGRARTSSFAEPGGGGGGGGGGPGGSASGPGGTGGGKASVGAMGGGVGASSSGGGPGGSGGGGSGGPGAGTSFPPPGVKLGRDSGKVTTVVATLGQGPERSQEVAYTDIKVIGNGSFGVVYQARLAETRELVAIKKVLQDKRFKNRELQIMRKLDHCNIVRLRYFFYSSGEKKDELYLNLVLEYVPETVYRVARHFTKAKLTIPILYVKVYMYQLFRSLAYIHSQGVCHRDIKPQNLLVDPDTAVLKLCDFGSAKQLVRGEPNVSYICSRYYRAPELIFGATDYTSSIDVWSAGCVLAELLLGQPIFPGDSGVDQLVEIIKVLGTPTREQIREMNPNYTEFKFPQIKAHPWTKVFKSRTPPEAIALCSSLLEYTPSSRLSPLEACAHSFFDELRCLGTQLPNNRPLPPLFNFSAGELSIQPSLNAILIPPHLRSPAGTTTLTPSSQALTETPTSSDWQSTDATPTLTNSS
active: [5] 0.454
inactive: [1] -0.02 | [2] 0.014 | [3] -0.054 | [4] 0.051 | entinostat -0.03 | vorinostat -0.053 | citarinostat 0.015 | silmitasertib -0.004 | [6] 0.193

HEATR5B (UniProt Q9P2D3)
inactive: [1] 0.01 | [2] 0.012 | [3] -0.152 | [4] -0.028 | entinostat -0.03 | vorinostat -0.008 | citarinostat 0 | silmitasertib -0.053 | [5] 0.083 | [6] 0.056

HMGN2 (UniProt P05204)
inactive: [1] 0.071 | [2] 0.07 | [3] 0.139 | [4] 0.027 | entinostat -0.092 | vorinostat -0.225 | citarinostat -0.129 | silmitasertib 0.02 | [5] 0.067 | [6] 0.151

GYG1 (UniProt P46976)
inactive: [1] 0.012 | [2] -0.017 | [3] 0.075 | [4] 0.134 | entinostat -0.019 | vorinostat -0.056 | citarinostat -0.011 | silmitasertib 0.049 | [5] 0.037 | [6] -0.057

GAK (UniProt O14976)
inactive: [1] 1.52 | [2] 0.465 | [3] 0.145 | [4] 1.4 | entinostat -0.072 | vorinostat -0.01 | citarinostat -0.244 | silmitasertib 0.607 | [5] 0.236 | [6] 0.687

GALNT1 (UniProt Q10472)
inactive: [1] -0.016 | [2] -0.012 | [3] -0.068 | [4] -0.016 | entinostat -0.027 | vorinostat 0.067 | citarinostat 0.011 | silmitasertib -0.007 | [5] -0.121 | [6] 0.046

IFNGR1 (UniProt P15260)
inactive: [1] -0.116 | [2] -0.068 | [3] 0.27 | [4] 0.051 | entinostat -0.123 | vorinostat 0.058 | citarinostat 0.014 | silmitasertib 0.055 | [5] -0.118 | [6] -0.086

HRC (UniProt P23327)
inactive: [1] -0.161 | [2] 0.005 | [3] -0.02 | [4] -0.056 | entinostat -0.114 | vorinostat -0.128 | citarinostat -0.011 | silmitasertib 0.013 | [5] 0.023 | [6] -0.026

GOLPH3 (UniProt Q9H4A6)
Chain of UniProt Q9H4A6 (Q9H4A6 whole entry, looked up): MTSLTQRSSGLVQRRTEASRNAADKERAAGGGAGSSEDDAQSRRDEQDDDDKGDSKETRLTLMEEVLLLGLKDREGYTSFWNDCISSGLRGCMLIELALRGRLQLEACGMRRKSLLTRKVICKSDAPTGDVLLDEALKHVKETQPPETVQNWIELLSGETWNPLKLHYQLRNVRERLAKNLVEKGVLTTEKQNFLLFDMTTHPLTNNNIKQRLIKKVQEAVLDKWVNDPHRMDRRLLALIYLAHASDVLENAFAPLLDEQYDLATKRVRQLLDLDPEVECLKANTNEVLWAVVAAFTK
inactive: [1] 0.041 | [2] -0.082 | [3] 0.009 | [4] 0 | entinostat 0.022 | vorinostat 0.014 | citarinostat 0.071 | silmitasertib -0.013 | [5] 0 | [6] -0.043

HLTF (UniProt Q14527)
inactive: [1] -0.025 | [2] 0.037 | [3] -0.067 | [4] -0.043 | entinostat 0.069 | vorinostat -0.012 | citarinostat 0.008 | silmitasertib -0.095 | [5] -0.073 | [6] -0.101
